The campaign covered roughly 360,000 compounds. About 2,400 (0.67%) were called active. Cut-off read from the data, not from the text of the source: active = enhancement above about 30%; inactive = the rest. The list comes from a sample in which actives are over-represented; it also holds similar structures and randomly drawn compounds.
target: Thyrotropin-releasing hormone receptor (Homo sapiens) (UniProt P34981); experiment: qHTS for Small Molecule Agonists and Allosteric Enhancers of Human TRH Receptor: Primary Screen for Enhancers; details: TRHR cells, fluo-8 calcium fluorescence, EC20 TRH enhancement; at 2 µM; stronger effect = higher value; note: 0% is about no effect
Sequence (P34981 whole entry, looked up): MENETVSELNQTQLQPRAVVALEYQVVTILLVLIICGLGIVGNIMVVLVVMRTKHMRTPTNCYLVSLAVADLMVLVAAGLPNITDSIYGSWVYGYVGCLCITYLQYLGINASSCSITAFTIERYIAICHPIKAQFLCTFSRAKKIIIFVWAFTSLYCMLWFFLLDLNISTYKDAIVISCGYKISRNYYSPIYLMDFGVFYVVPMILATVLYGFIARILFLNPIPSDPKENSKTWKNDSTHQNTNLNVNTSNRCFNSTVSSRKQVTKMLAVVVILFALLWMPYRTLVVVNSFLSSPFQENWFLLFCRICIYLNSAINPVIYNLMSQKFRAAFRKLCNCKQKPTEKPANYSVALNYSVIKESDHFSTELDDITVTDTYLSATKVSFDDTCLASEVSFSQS
Excerpt: NIH Chemical Genomics Center [NCGC] NIH Molecular Libraries Probe Centers Network [MLPCN] MLPCN Grant: MH089816-01 Assay Submitter (PI): Marvin Gershengorn This project aims to identify small drug-like molecules that activate (agonists) the thyrotropin releasing hormone (TRH) receptor (TRHR) or enhance its TRH-stimulated activity (allosteric enhancers). TRHR, a drug-accessible cell surface receptor expressed in specific brain regions, and its ligand TRH have been implicated in several central nervous system disorders, including depression and anxiety. Small molecule TRHR agonists or allosteric enhancers that are metabolically stable and able to cross the blood-brain barrier might serve as probes to elucidate the roles of brain TRH receptors in animal models, and might be valuable as lead compounds for the development of drugs to treat patients with central nervous system disorders. Upon TRHR-Gq activation in TRHR cells, intracellular calcium is released from stores in the endoplasmic reticulum. […] This primary screen measures compound-induced enhancement of an EC20 stimulation of the receptor by its native ligand.
For the HTS assay freshly prepared cells are plated at a density of 2000/well in 3 ul of complete DMEM medium containing 10% serum in 1536-well plates and cultured over night at 37 C in a humidified incubator with 5% CO2. The next day, 2 ul of a no wash calcium dye (ABD Bioquest) was added to the cells and plates were incubated at room temperature for 1 hour. For the assay, assay plates were loaded into the FDSS kinetic plate reader. A 10 cycle (1 second/cycle) baseline measurement is taken and then the FDSS online 1536 pintool delivers 23 nl of compound library (as well as TRH controls) to the plate. The plate is measured for kinetically at 1 cycle/sec for 180 seconds and is considered to be the agonist portion of the assay (eg, compounds which activate a positive calcium response during this portion are flagged as potential agonists). Following the 180 second read, 1 ul of either an EC20 (positive modulation assay) is delivered by an onboard pipette head. Measurements are taken kinetically for an additional 180 seconds. TRHR FDSS Screening Protocol 1. Reagent, 3 uL 2000 cells/well 1536 TC treated Black plate in media containing 10% FCS 2. Time, 18 hours, 33.5C 5% CO2 (cells grown at 37C) 3. Reagent, 2 uL ABD fluo-8 Ca dye 4. Time, 30 min-1.5hrs hours, Room temp (6 plates/batch) 5. Detector, EX 480/EM 530C, FDSS 10 cycles baseline (1sec/cycle) 6. Compound, 23 nL of stock solution from library 7. Detector, EX 480/EM 530C, FDSS 230 cycles (1sec/cycle) Agonist mode 8. Compound, 1 ul EC20 of TRH made up in HEPES HBSS, 10 nM final 9. Detector, EX 480/EM 530C, FDSS 100 cycles (1sec/cycle) Potentiator mode

enhancement, active:
O=C(NCc1cccs1)c1cc(-c2ccccn2)nc2ccc(Br)cc12 30.5%
O=c1[nH]c2cccnc2n(CCNc2ncc(C(F)(F)F)cc2Cl)c1=O 48.4%
COc1ccccc1-c1nnc(C2CCN(C(=O)c3ccc(Cl)cc3)CC2)o1 49.9%
CCCCn1c(N)c(N(CC)C(=O)c2ccc(N(C)S(=O)(=O)c3ccc(C)cc3)cc2)c(=O)[nH]c1=O 37.2%
Cc1ccc(-c2cn(S(=O)(=O)c3cccc([N+](=O)[O-])c3)nc2N)cc1 43.3%
Cn1cccc1C1(C(F)(F)F)NCCNC1=O (stereo not drawn) 50.7%
COC(=O)c1cccc(NC(=O)CSc2nc(C)cc(=O)[nH]2)c1 36.7%
O=C(CSc1ccc(-c2cccs2)nn1)Nc1ccccc1F 35.3%

enhancement, inactive:
O=C(Nc1ccccc1)c1ccccc1NC(=O)C(F)(F)F -2.9%
CSc1nc(=O)c2c(n1C)NC(=O)CC2c1ccccc1OC(C)C (stereo not drawn) 1.92%
O=C(COC(=O)CSc1nnc(-c2ccc(Cl)cc2)o1)Nc1cc(Cl)cc(Cl)c1 -8.1%
COc1ccc(-n2cnnc2SCC(=O)Nc2cccc(S(N)(=O)=O)c2)cc1 17.5%
Cc1ccc2c(=O)c(C(=O)c3ccc(F)cc3)cn(CC(=O)NC3CCCCC3)c2n1 7.98%
Cc1ccccc1NC(=O)Cn1c(=O)n(CCCCC(=O)NCc2ccccc2Cl)c(=O)c2ccccc21 2.95%
CCN(CC)c1ccc(C2C(C(N)=O)=C(C)Nc3nc(SCc4ccccc4)nn32)cc1 (stereo not drawn) 3.72%
CC(C)(C)c1ccc(OCC(=O)N2CCC(c3nc4ccccc4s3)CC2)cc1 -1.99%
O=C(NCc1ccccn1)C1CCN(S(=O)(=O)c2ccc(Br)cc2)CC1 -2.72%
CC(C)Oc1ccc(NC(=O)c2cc3ccccc3o2)cc1 7.33%
CC1CCN(C(=O)COC(=O)c2cc(=O)[nH]c3ccccc23)CC1 -7.78%
Cc1sc(NC(=O)C2=COCCO2)c(C#N)c1C 2.25%
O=C(C1COc2ccccc2O1)N(Cc1cccnc1)c1nc2c(F)cc(F)cc2s1 (stereo not drawn) -1.37%
COc1ccccc1N1CCN(C(=O)C2Cc3ccccc3CN2C(=O)c2ccco2)CC1 (stereo not drawn) 6.6%
COc1ccccc1C(=O)N(Cc1ccc(C)o1)C1CCS(=O)(=O)C1 (stereo not drawn) 0.844%
CCCOc1ccc(C(=O)Nc2ccc3oc(-c4cccc(Cl)c4Cl)nc3c2)cc1 -0.105%
CCOC(=O)c1cc(NC(=O)c2ccc(F)cc2)c(=O)n2c1oc1ccccc12 -6.78%
Cc1nn(Cc2ccccc2)c(C)c1C(=O)NCCCN1CCCC1=O 8.55%
Cc1cccc(N2CCN(C(=O)CN(C)S(=O)(=O)c3ccc4c(c3)CCC(=O)N4)CC2)c1C 2.84%
CCOC(=O)c1ccc(NC(=O)c2ncn(-c3ccccc3)n2)cc1 -1.95%
CCCn1c2ccccc2c2cnn(CC(=O)NCC3CCN(Cc4ccc(C)cc4)CC3)c(=O)c21 1.43%
Clc1ccc2nc(-c3ccccc3)nc(C(Cl)Cl)c2c1 2.39%
Cc1c(Cl)cccc1NC(=O)c1noc2c1CCCC2 7.16%
CCOc1ccc(NC(=O)c2cc3c(=O)n(Cc4cccs4)ccc3nc2C)cc1 2.83%
Cc1cccc(-c2nc(SCC(=O)Nc3cc(C)on3)c3c(=O)n(C)c(=O)n(C)c3n2)c1 2.9%
O=C(NC1(C(F)(F)F)N=C(c2ccccc2)N(C2CCCCC2)C1=O)c1ccccc1F (stereo not drawn) -3.75%
CSc1n[nH]c(=S)n1N 4.42%
C/C(=N\OC(=O)c1ccccc1)c1c(C)nc2cc(C)ccn12 -2.45%
COC(=O)c1cnc(N2CCN(c3ccccc3OC)CC2)c2ccccc12 -10.4%
Cc1ccc(CCNC(=O)c2ccc3c(c2)nc2n3CCC(C)C2)cc1 (stereo not drawn) -2.39%
O=C(NCc1ccccc1Cl)c1cccn1-c1nnc(N2CCCCC2)s1 -0.339%
COc1ccc(CCNC(=O)CCc2ccccc2O)cc1OC -5.5%
Cc1nnc(SCC(=O)NCc2ccccc2Cl)c2nn(-c3ccccc3)c(C)c12 4.74%
CCc1nnc(NC(=O)CCC(=O)N2CCN(c3cc(C)ccc3C)CC2)s1 10.6%
CCCn1c2ccccc2c2cnn(CC(=O)N(CC)c3cc(C)ccc3C)c(=O)c21 -3.36%

— PubChem BioAssay AID493056 (National Center for Advancing Translational Sciences (NCATS), 2011)
